Here are results for 9 molecules from PubChem BioAssay (Tox21).

The target of experiment [1] is Progesterone receptor (Homo sapiens) (UniProt P06401). Kind of experiment: qHTS assay to identify small molecule agonists of the progesterone receptor (PR) signaling pathway (AID 1346784; calls by dose curve; also: % is scaled to controls: 0 for no effect and ±100 for the full control effect; nearly all actives have a fitted effect of over 30% in size). In short, it runs like this: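 Beta-lactamase reporter read-out: after 16 hr compound treatment at 37C and a further 2 hr at room temperature with LiveBLAzer B/G FRET substrate, fluorescence was measured in PR-UAS-bla HEK 293T cells grown in 2% charcoal-stripped serum.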

A short description of experiment [2]: qHTS assay to identify small molecule antagonists of the progesterone receptor (PR) signaling pathway - cell viability counter screen (AID 1346798). Also: series mostly up to about 92 µM; % is scaled to controls: 0 for no effect and ±100 for the full control effect; nearly all actives have a fitted effect of over 50% in size. In short, it runs like this: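 HEK293T PR-UAS-bla, 2% charcoal-stripped FBS; 4 hr pre-plate; cpd + R5020, 16 h 37C; LiveBLAzer read first; then CellTiter-Glo 30 min RT, luminescence.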
The nature of experiment [3]: qHTS assay to identify small molecule agonists of the progesterone receptor (PR) signaling pathway - cell viability counter screen (AID 1346799; calls by dose curve; also: % is scaled to controls: 0 for no effect and ±100 for the full control effect; nearly all actives have a fitted effect of over 45% in size). An outline of the steps: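 Luminescence from CellTiter-Glo, added after the beta-lactamase FRET read in the same wells, gave cytotoxicity in PR-UAS-bla HEK293T cells treated with compounds for 16 hr at 37C.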
Experiment [4] is described as follows: qHTS assay to identify small molecule agonists of the TGF-beta/Smad signaling pathway - cell viability counter screen (AID 1346829). Also: top concentration of the series differs between compounds; % is scaled to controls: 0 for no effect and ±100 for the full control effect; nearly all actives have a fitted effect of over 45% in size. In short, it runs like this:
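Tox21 qHTS format: SBE-bla HEK 293T cells treated with DMSO-dissolved compounds for 5 hr; CellTiter-Glo luminescence after 30 min at room temperature.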

A short description of experiment [5]: qHTS assay to identify small molecule agonists of the TGF-beta/Smad signaling pathway (AID 1346859; active = well fitted activation curve with a large enough effect in the signal ratio in the repeat runs, not every such curve was filed as active; the % refers to the signal ratio; also: series mostly up to about 77 µM; % is scaled to controls: 0 for no effect and ±100 for the full control effect). In short, it runs like this: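 SBE-bla HEK 293T, 4,000 cells/well, plated o/n; cpd in DMSO, 5 hr, 37 C/5% CO2; B/G FRET substrate 2 hr RT; ex 405, em 460/530 nm.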
The target in experiment [6] is Thyrotropin-releasing hormone receptor (Homo sapiens) (UniProt P34981). Nature of the experiment: qHTS assay to identify small molecule antagonists of the thyrotropin-releasing hormone receptor (TRHR) signaling pathway (AID 1346877; active = well fitted inhibition curve with a large enough effect in the repeat runs, not every such curve was filed as active; also: series mostly up to about 51 µM; % is scaled to controls: 0 for no effect and ±100 for the full control effect). An outline of the steps:
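Human TRHR in HEK293 cells; inhibition of the intracellular calcium rise triggered by 1 nM TRH was followed by fluorescence over 3 min. Compounds were run at 15 concentrations, three replicates each.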

Experiment [7] has the same target. Kind of experiment: qHTS assay to identify small molecule agonists of the thyrotropin-releasing hormone receptor (TRHR) signaling pathway (AID 1346891; calls by dose curve; also: potency is read from the fitted curve at half-maximal effect; as to activation: series mostly up to about 58 µM; % is scaled to controls: 0 for no effect and ±100 for the full control effect). In short, it runs like this:
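Intracellular calcium rise, read as fluorescence every second for 3 min, served as the agonist signal in dye-loaded HEK293 cells expressing TRHR; each compound ran at 15 concentrations in triplicate.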

Experiment [8] is described as follows: Human pregnane X receptor (PXR) small molecule agonists, qHTS cell viability counter screen (AID 1346977). Also: nearly all actives have a fitted effect of over 50% in size. Also: potency is read from the fitted curve at half-maximal effect. As to activity change, negative = cytotoxicity: % is scaled to controls: 0 for no effect and ±100 for the full control effect. In short, it runs like this: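 PXR-Luc HepG2, 2,000 cells/well, 5% charcoal-stripped FBS; 5hr settle; cpd 24hr, 37C/5% CO2; CellTiter-Fluor at 23hr, read 1hr later (fluorescence).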
Experiment [9] can be described thus: Caspase-3/7 induction in HepG2 cells by small molecules, qHTS assay (AID 1346978). Also: % is scaled to controls: 0 for no effect and ±100 for the full control effect; nearly all actives have a fitted effect of over 15% in size. In short, it runs like this: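 Wild-type HepG2 cells (2,000/well) were settled 5 h at 37 C, 5% CO2, then exposed to compounds in DMSO for 17 h. Caspase-3/7 activity was read by luminescence 30 min after adding Caspase-Glo 3/7 reagent at room temperature.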
Experiment [10] can be described thus: Caspase-3/7 induction in CHO-K1 cells by small molecules, qHTS cell viability counter screen (AID 1346979). Also: % is scaled to controls: 0 for no effect and ±100 for the full control effect; nearly all actives have a fitted effect of over 35% in size. In short, it runs like this:
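Cells (CHO-K1, wild type) are plated at 1,500 per well and incubated 5hr. Test compounds in DMSO are then pinned in, followed by 16hr at 37C and 5% CO2. Viability is read by CellTiter-Fluor fluorescence after 1hr.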

Experiment [11] can be described thus: Caspase-3/7 induction in CHO-K1 cells by small molecules, qHTS assay (AID 1346980). Also: % is scaled to controls: 0 for no effect and ±100 for the full control effect; nearly all actives have a fitted effect of over 15% in size. An outline of the steps:
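Wild-type cells were seeded at 1,500 per well and settled 5 hr at 37 C, 5% CO2, then exposed to DMSO-dissolved compounds for 17 hr. Caspase-Glo 3/7 reagent was added, and luminescence was read after 30min at room temperature.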

Experiment [12] in a line: Caspase-3/7 induction in HepG2 cells by small molecules, qHTS cell viability counter screen (AID 1346981). Also: series mostly up to about 92 µM; % is scaled to controls: 0 for no effect and ±100 for the full control effect; nearly all actives have a fitted effect of over 30% in size. An outline of the steps: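 The parent HepG2 line is plated at 2,000 cells per well and rested 5 hr before compound pinning from DMSO stocks. Following a 16-hr treatment at 37 C, a fluorogenic live-cell substrate (CellTiter-Fluor) reports viability after 1 hr.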
The target in experiment [13] is Nuclear receptor subfamily 1 group I member 2 (Homo sapiens) (UniProt O75469). Kind of experiment: Human pregnane X receptor (PXR) small molecule agonists, qHTS assay (AID 1346982). Also: nearly all actives have a fitted effect of over 35% in size. Also: potency is read from the fitted curve at half-maximal effect. An outline of the steps:
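After plating in 5% charcoal-stripped FBS and a 5 hr rest, PXR-Luc HepG2 cells received compounds in DMSO. Following 24 hr at 37 C, ONE-Glo was added and light output read.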

Experiment [14] concerns the target Cytochrome P450 2C19 (Homo sapiens) (UniProt P33261). Nature of the experiment: Cytochrome P450 Family 2 Subfamily C Member 19 (CYP2C19) small molecule antagonists: luciferase reporter qHTS assay (AID 1671197). Also: nearly all actives have a fitted effect of over 65% in size. Also: potency is read from the fitted curve at half-maximal effect. An outline of the steps: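 Relative luminescence units recorded 20 min after the detection reagent stopped a 1 h, 37C CYP2C19 reaction on proluciferin substrate, which was started by NADPH regeneration following 10 min room-temperature compound preincubation; ketoconazole positive control.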

A short description of experiment [15]: qHTS assay to identify small molecule antagonists of the TGF-beta/Smad signaling pathway - cell viability counter screen (AID 1346824). Also: % is scaled to controls: 0 for no effect and ±100 for the full control effect; nearly all actives have a fitted effect of over 50% in size. An outline of the steps: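 SBE-bla HEK 293T cells were plated overnight at 37 C, then given compounds in DMSO plus TGF-beta1 (added as 0.25 ng/mL solution) for 5 hr. After the bla read, CellTiter-Glo was added to the same wells and luminescence read after 30 min at room temperature.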

Experiment [16] deals with Nuclear receptor subfamily 1 group I member 2 (Homo sapiens) (UniProt O75469). Nature of the experiment: CYP3A4 induction through human pregnane X receptor (PXR) by small molecules, qHTS assay (AID 1346984). Also: nearly all actives have a fitted effect of over 40% in size. Also: potency is read from the fitted curve at half-maximal effect. An outline of the steps:
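Human PXR activation is tracked via CYP3A4 promoter-luciferase in DPX-2 (HepG2) cells. Compounds treat cells for 24hr at 37C, and luminescence is read after One-Glo.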

Experiment [17] shares this target. Kind of experiment: Human pregnane X receptor (PXR) activation by small molecules, qHTS assay (AID 1346985). Also: nearly all actives have a fitted effect of over 40% in size. Also: potency is read from the fitted curve at half-maximal effect. In short, it runs like this: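 DPX-2 cells (HepG2 co-transfected with a PXR response element and a CYP3A4-promoter luciferase construct) were seeded at 2,000 per well, rested 5 hr at 37C, then exposed to DMSO-dissolved compounds for 24 hr. Activation was read as luciferase luminescence.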

The target in experiment [18] is Cytochrome P450 2D6 (Homo sapiens) (UniProt P10635). Nature of the experiment: Cytochrome P450 Family 2 Subfamily D Member 6 (CYP2D6) small molecule antagonists: luciferase reporter qHTS assay (AID 1671196). Also: nearly all actives have a fitted effect of over 50% in size. Also: potency is read from the fitted curve at half-maximal effect. An outline of the steps: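 Quantitative HTS of Tox21 chemicals against CYP2D6 using a luminescent proluciferin substrate. After NADPH addition, 1 h room-temperature reaction; luminescence recorded 20 min post detection reagent.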

The target of experiment [19] is Nuclear receptor subfamily 1 group I member 2 (Rattus norvegicus) (UniProt Q9R1A7). Nature of the experiment: Rat pregnane X receptor (rPXR) activation by small molecules, qHTS assay (AID 1346983). Also: % is scaled to controls: 0 for no effect and ±100 for the full control effect; nearly all actives have a fitted effect of over 20% in size. The note with it: rPXR luciferase reporter cells, One-Glo luminescence, 24 h; max activation: stronger effect = higher value. An outline of the steps: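 Cell-based rPXR luciferase reporter assay, 2,000 cells per well, rested 5hr at 37 C before compound addition in DMSO, then 24 hr at 37 C. One-Glo reagent was added and luminescence read after 30 min at room temperature.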

The target of experiment [20] is Progesterone receptor (Homo sapiens) (UniProt P06401). Nature of the experiment: qHTS assay to identify small molecule antagonists of the progesterone receptor (PR) signaling pathway (AID 1346795; active = well fitted inhibition curve with a large enough effect in the signal ratio in the repeat runs, not every such curve was filed as active; the % refers to the signal ratio; also: potency is read from the fitted curve at half-maximal effect). An outline of the steps:
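Read-out is fluorescence from the LiveBLAzer B/G FRET substrate, cleaved by a UAS-controlled beta-lactamase in PR-UAS-bla HEK293T cells after 16 hr exposure to compound plus 1 nM promegestone (final), followed by 2 hr at room temperature.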

Values without a mark were called inactive. Results filed as inconclusive are left out. Active and inactive are the calls of the source. Unless noted, calls follow the shape of the dose curve; as a rule, active = well fitted curve in the direction sought with a large enough effect in the repeat runs; inconclusive = weak or mixed curves; inactive = no such curve, though single readings can be large; an effect the other way counts as inactive or inconclusive.

Sequence of Nuclear receptor subfamily 1 group I member 2 (Homo sapiens) (O75469 whole entry, looked up): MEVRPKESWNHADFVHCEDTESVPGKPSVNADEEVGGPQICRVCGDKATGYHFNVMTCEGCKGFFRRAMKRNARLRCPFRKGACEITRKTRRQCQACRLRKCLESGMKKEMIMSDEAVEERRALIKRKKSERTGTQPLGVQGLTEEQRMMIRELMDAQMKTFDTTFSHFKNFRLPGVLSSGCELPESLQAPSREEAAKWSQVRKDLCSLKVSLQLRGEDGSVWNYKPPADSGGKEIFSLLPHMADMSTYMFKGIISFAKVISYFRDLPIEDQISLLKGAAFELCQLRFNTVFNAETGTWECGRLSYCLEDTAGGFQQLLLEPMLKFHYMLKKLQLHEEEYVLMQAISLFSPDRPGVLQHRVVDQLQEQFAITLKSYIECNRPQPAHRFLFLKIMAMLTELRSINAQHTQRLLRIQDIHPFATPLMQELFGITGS
Sequence of Cytochrome P450 2C19 (Homo sapiens) (P33261 whole entry, looked up): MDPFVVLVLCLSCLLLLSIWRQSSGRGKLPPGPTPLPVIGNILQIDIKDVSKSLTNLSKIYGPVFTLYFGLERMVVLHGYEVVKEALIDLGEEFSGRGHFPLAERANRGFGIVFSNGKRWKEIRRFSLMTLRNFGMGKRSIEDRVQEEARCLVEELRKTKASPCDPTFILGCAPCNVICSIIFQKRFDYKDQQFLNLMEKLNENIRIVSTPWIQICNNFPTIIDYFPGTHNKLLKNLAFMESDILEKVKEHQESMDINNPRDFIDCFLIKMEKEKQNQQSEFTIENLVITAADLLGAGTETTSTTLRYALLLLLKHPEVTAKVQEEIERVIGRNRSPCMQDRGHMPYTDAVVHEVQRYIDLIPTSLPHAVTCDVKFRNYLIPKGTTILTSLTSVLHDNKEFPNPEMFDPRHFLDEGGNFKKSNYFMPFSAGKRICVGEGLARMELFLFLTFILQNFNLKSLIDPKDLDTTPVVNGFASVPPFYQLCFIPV
Sequence of Progesterone receptor (Homo sapiens) (P06401 whole entry, looked up): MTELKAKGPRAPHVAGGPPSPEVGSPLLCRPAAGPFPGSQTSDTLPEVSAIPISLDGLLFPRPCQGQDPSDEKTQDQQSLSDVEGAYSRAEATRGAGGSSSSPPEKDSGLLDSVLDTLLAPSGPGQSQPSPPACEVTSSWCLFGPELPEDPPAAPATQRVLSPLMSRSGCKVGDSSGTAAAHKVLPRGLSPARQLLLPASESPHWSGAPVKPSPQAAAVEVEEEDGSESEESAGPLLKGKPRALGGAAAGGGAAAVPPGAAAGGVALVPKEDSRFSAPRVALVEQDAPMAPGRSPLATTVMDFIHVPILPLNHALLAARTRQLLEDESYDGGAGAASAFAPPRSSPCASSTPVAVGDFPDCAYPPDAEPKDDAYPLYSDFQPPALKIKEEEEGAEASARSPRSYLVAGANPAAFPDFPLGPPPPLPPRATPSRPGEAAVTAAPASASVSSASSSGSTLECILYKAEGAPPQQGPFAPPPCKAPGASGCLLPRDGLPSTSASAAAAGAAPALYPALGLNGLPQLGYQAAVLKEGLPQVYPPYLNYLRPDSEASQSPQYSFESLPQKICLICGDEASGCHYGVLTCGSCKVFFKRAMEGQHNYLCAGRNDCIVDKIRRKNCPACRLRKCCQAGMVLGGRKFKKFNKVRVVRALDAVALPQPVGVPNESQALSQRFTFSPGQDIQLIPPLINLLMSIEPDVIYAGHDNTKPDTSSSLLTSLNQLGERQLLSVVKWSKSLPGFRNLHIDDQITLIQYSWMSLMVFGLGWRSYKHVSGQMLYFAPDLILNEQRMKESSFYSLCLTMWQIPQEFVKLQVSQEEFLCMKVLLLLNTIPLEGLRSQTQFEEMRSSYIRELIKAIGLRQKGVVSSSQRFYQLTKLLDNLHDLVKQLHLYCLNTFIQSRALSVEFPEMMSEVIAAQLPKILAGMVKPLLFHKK
Sequence of Thyrotropin-releasing hormone receptor (Homo sapiens) (P34981 whole entry, looked up): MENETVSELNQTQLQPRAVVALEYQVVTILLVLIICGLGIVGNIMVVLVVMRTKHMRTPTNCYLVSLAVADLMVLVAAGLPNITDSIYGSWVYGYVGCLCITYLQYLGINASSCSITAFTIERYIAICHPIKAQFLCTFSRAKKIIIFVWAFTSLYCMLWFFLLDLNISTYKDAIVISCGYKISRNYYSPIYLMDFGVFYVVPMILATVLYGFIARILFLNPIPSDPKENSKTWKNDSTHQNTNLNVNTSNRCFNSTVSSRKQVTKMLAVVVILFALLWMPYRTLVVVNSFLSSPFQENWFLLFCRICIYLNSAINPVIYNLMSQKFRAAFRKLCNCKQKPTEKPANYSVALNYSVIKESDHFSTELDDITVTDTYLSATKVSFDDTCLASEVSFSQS
Sequence of Cytochrome P450 2D6 (Homo sapiens) (P10635 whole entry, looked up): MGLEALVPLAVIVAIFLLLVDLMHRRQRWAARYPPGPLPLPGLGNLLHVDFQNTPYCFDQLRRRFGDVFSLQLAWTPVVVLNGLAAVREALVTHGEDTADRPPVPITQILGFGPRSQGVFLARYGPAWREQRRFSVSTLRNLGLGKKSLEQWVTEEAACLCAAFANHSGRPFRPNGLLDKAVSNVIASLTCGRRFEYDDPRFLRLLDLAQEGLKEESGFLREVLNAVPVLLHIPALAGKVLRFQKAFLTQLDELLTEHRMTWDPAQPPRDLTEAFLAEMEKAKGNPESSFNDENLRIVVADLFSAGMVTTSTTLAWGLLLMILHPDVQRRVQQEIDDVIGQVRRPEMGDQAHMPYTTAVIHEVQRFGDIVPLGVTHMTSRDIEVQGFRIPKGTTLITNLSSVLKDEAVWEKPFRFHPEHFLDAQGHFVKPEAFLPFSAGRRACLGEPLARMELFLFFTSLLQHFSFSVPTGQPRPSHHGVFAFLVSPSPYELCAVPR
Sequence of Nuclear receptor subfamily 1 group I member 2 (Rattus norvegicus) (Q9R1A7 whole entry, looked up): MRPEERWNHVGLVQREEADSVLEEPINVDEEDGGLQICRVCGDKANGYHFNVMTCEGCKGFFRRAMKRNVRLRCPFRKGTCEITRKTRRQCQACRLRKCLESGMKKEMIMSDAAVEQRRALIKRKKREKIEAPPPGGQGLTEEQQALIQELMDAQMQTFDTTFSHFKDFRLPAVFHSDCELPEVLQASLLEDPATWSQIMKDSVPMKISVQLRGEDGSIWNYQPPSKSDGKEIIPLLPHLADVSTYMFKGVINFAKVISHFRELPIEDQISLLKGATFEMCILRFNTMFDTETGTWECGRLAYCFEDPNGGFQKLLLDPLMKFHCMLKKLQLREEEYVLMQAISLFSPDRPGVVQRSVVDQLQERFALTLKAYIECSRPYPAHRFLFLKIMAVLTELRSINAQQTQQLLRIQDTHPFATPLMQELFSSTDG

Take `Cc1ccc2c(ccc3ccccc32)c1`: the call in experiment [1], in experiment [5], in experiment [6] and in [9] was inactive. For the same molecule, the Potency entry in [2], in experiment [3], in experiment [4], in experiment [7], in experiment [8] and in experiment [10] was “inactive” in each case. Besides, the Potency result in experiment [11] and in experiment [12] was “inactive” in each case. Also, the Potency in experiment [13] is 54.6 µM (active); in experiment [14], 35.7 µM (active).

For the molecule `CN1CCN(C2=Nc3ccccc3Sc3ccc(Cl)cc32)CC1`, the call in experiment [1], in [6] and in experiment [9] was inactive. The Potency entry in [2], in experiment [3], in experiment [15], in [4], in [7] and in [8] was “inactive” each time. Moreover, the Potency entry in [10], in experiment [11] and in experiment [12] was “inactive” in each case. For the same molecule, the Potency was 22.4 µM (active) in experiment [16], 25.1 µM (active) in experiment [17] and 15.5 µM (active) in experiment [18].

As for `Nc1nc(N)c2nc(CNc3ccc(C(=O)N[C@@H](CCC(=O)O)C(=O)O)cc3)cnc2n1`, the result in experiment [1], in experiment [6] and in [9] was inactive. The Potency entry in experiment [2], in experiment [3], in experiment [7], in [10], in experiment [11] and in [12] was “inactive” in each case. Besides, the Potency entry in experiment [14] was “inactive”.

Regarding `CC(=O)NCCCS(=O)(=O)O`, the call in experiment [1], in [5] and in experiment [6] was inactive. Moreover, the Potency entry in experiment [2], in [3], in experiment [4], in experiment [8], in experiment [10] and in [11] was “inactive” throughout. Moreover, the Potency result in experiment [12], in [13], in [16], in [17], in [18] and in experiment [14] was “inactive” throughout. Besides, the max activation in experiment [19] is -4.66%.

With `O=C(O)Cn1c(C(=O)Nc2nc(-c3ccccc3Cl)cs2)cc2ccccc21`, the molecule was classed as inactive in [1], in [6] and in [9]. The Potency entry in experiment [2], in experiment [15], in experiment [4], in experiment [8], in experiment [11] and in [12] was “inactive” in each case. The Potency result in experiment [16], in experiment [18] and in [14] was “inactive” in each case. Moreover, the Potency is 3.79 µM (active) in experiment [7] and 26.6 µM (active) in experiment [13]. In experiment [19], the max activation is -0.843%.

In the case of `NC[C@H]1O[C@H](O[C@H]2[C@H](O)[C@@H](O[C@H]3O[C@H](CO)[C@@H](O)[C@H](N)[C@H]3O)[C@H](N)C[C@@H]2N)[C@H](O)[C@@H](O)[C@@H]1O`, the activation is 0.496% [at 8.39 µM] in experiment [1], -1.71% [at 6.97 µM] in [5] and 13.1% [at 8.39 µM] in experiment [13]. The activity change, negative = cytotoxicity in experiment [2] was 1.76% [at 8.39 µM]; in experiment [4] it was 4.11% [at 6.97 µM]; in experiment [8], -6.07% [at 8.39 µM]; in experiment [12] it was -2.29% [at 8.39 µM]. In addition, in experiment [15], the viability change, negative = cytotoxic was 0.819% [at 6.97 µM]. Moreover, the caspase-3/7 activation in [11] is 1.24% [at 8.39 µM]. Moreover, the max activation in experiment [19] was -1%. In addition, the Potency result in experiment [16] was “inactive”. Also, the activity change, negative = inhibition in [18] was -0.562% [at 10.5 µM].

Consider `O=S1(=O)c2cccc3cccc(c23)N1CCCN1CCN(c2ccc(F)cc2)CC1`, for which the molecule was classed as inactive in [1], in [5] and in [6]. For the same molecule, the Potency in [20] is 18.8 µM (active); in [13], 4.73 µM (active); in [17], 15.8 µM (active); in experiment [18], 1.55 µM (active); in experiment [14], 24.5 µM (active). The Potency entry in experiment [4], in experiment [7], in experiment [10], in experiment [11], in [12] and in experiment [16] was “inactive” in each case.

For `CN(C)CCCOc1nn(Cc2ccccc2)c2ccccc12`, the outcome in [1], in experiment [5], in experiment [6] and in [9] was inactive. Further, the Potency entry in [3], in experiment [15], in [4], in [7], in experiment [11] and in [12] was “inactive” throughout. In [8], the Potency is 26.6 µM (active).

As for `CC(C(=O)O)c1ccc(-c2ccccc2)c(F)c1` (stereo unspecified), the Potency entry in experiment [15], in [4], in experiment [8], in experiment [11], in experiment [12] and in experiment [16] was “inactive” in each case. The Potency result in experiment [14] is “inactive”. For the same molecule, the outcome in experiment [9] was inactive. Besides, the max activation in [19] was -4.66%.
